In PubChem BioAssay AID588674 (Broad Institute, 2011) one finds inhibition data, which are given here for 56 compounds.

Each structure is given as a SMILES string. “And” between values parts separate entries of the source, which are not always exact repeats. Equal values may be shown once. Out of some 360,000 compounds screened, about 1,800 (0.5%) were called active.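 The calls were made as follows: active = mean inhibition of at least 75% with every replicate also reaching 75%; inconclusive = mean inhibition at least 75% but some replicate below; inactive = mean inhibition below 75%.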 Only a selection was taken, and actives are over-represented in it overall.

The nature of this experiment: Shn3 3'UTR reporter decrease in osteoblasts – cell-based, Clone20 osteoblasts, firefly luciferase, set 2, Schnurri-3 inhibitor project, primary screen (AID 588674).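 Also: 0% = median of neutral control wells and 100% = pilot-screen positive control compound.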 Conditions: Clone20 osteoblast Shn3 3'UTR firefly luciferase, 24 h; at 12.5 µM; stronger effect = higher value.
For orientation: inhibition means the change of the read-out against control, counted positive when it falls. As for `Cc1cc(=O)[nH]c(N/N=C/c2c(C)nn(-c3ccccc3Cl)c2Cl)n1`, the inhibition is 14.6% (inactive). In the case of `COc1ccc(SCc2noc(C(=O)NCC3CCCO3)c2C(=O)O)cc1` (stereo unspecified), the inhibition was 5.13% (inactive).

Regarding `CC1(C)OC(=O)N2CCc3ccccc3C21C` (stereo unspecified), the inhibition is -7.85% (inactive). Turning to `CCc1ccc(N2CC(O)=C(c3nc4ccccc4c(=O)[nH]3)C2=N)cc1`, the inhibition is -17% (inactive). The figure for `Cc1ccc(NC(=O)CN2CCCCC2)c2c1CC(C)(C)O2` is -24.2% (inactive). The figure for `CCCOC(=O)c1[nH]c2c(c1C)C(=O)CC(c1cc(OC)c(OC)c(OC)c1)C2` (stereo unspecified) is 83.2% (active); for `O=C(NCc1ccco1)C1(c2ccc(Cl)cc2)CCCC1` it is -21.5% (inactive). Turning to `CC1(C)CC(N2CCN(C(c3ccccc3)c3ccccc3)CC2)=CC(=[N+]2CCCCC2)C1`, the inhibition is 88.3% (active). The figure for `CC(C)N(C(=O)[C@H]1C[C@H](CC(=O)NC(C)(C)C)C(=O)N2CCc3c([nH]c4ccc(Cl)cc34)[C@]12C)C(C)C` is 26.9% (inactive); for `C[n+]1cc(-c2ccccc2)oc1-c1ccccc1` it is -76.7% (inactive). With `Cc1sc2ncnc(SCC(=O)NC3CCS(=O)(=O)C3)c2c1C` (stereo unspecified), the inhibition was -6.98% (inactive). In the case of `Cc1cc(=O)oc2cc(OCC(=O)N3CCN(c4ccc(F)cc4)CC3)c(Cl)cc12`, the inhibition is 4.64% (inactive). The figure for `C[C@@H]1C[C@@H]2O[C@H]2/C=C\C=C\C(=O)Cc2c(Cl)c(O)cc(O)c2C(=O)O1` is 86.9% (active); for `O=C(Oc1ccccc1)Oc1ccc2c(c1)oc(=O)c1ccccc12` it is -6.2% (inactive) and -3.28% (inactive). Turning to `CN(CC1CCCO1)S(=O)(=O)c1ccc(C(=O)Nc2ccc([N+](=O)[O-])cc2)cc1` (stereo unspecified), the inhibition is 39.9% (inactive).

As for `C=C(C)C(=O)O[C@H]1C/C(C)=C\C(=O)/C=C(\C)[C@H](O)[C@@H]2OC(=O)C(=C)[C@@H]21`, the inhibition was 87.7% (active). In the case of `Cn1nccc1C(=O)NC1CCCc2c1cnn2-c1ccc(F)cc1F` (stereo unspecified) it was 77.1% (inactive). In the case of `Cc1ccccc1C(=O)N1CCN(c2ccc(NC(=O)c3cccs3)cc2)CC1` it was 23.5% (inactive); in that of `O=C(O)Cc1ccc(NCc2ccccc2Cl)cc1`, -22.2% (inactive).

For the compound `Cc1nc2ccccc2cc1OCc1ccc(F)cc1`, the inhibition is 85.8% (active). `O=C(Cc1ccccc1)NNC(=O)C1CCN(c2ncccn2)CC1`: the inhibition was -8.28% (inactive). As for `NC(=O)CSc1nnc(NC(=O)c2ccc(Br)o2)s1`, the inhibition is -19.4% (inactive). In the case of `Cc1c(Cl)c([N+](=O)[O-])nn1Cc1ccc(C(=O)N/N=C\c2cc(Cl)ccc2O)o1` it was 92.8% (active); in that of `C=CCSc1nc(N)cc(=O)[nH]1`, 15.2% (inactive). The figure for `O=C(NC(=S)Nc1ccc(Br)cc1F)C1CCCCC1` is -15.2% (inactive); for `CC(=O)Nc1c2c(nn1-c1cccc(C)c1)CSC2` it is -0.825% (inactive). On to `Cn1c(CCNS(=O)(=O)c2ccc(F)cc2)nnc1SCc1cccnc1`, for which the inhibition was -8.53% (inactive). The figure for `C=CCn1c(COc2cccc3cccnc23)nnc1SCC(=O)OC` is 0.069% (inactive). The figure for `Cc1nc2ccccc2c(C(=O)O)c1-c1ccccn1` is -12.3% (inactive); for `CC(=O)Nc1cc(-c2cccc(CO)c2)cn2c(-c3cccc(C(F)(F)F)c3)cnc12` it is 10.6% (inactive). In the case of `Cc1ccccc1C(=O)NC(=S)Nc1ccc(N2CCN(C(=O)c3ccccc3)CC2)cc1` it was 88.5% (active); in that of `NC(=O)C1CCN(C(=O)c2cc(S(=O)(=O)N3CCN(c4ccccc4)CC3)ccc2Cl)CC1`, -11.1% (inactive).

Regarding `CC1COC2C(O1)N(S(C)(=O)=O)CCN2S(C)(=O)=O` (stereo unspecified), the inhibition is 1.27% (inactive). The figure for `COc1ccc(NC(=O)CCCOc2ccc(C(C)=O)cc2)cc1S(=O)(=O)N1CCCCC1` is 42.4% (inactive); for `CC(=O)N1c2ccc(S(=O)(=O)N3CCC(C(=O)N4CCN(c5ccccc5)CC4)CC3)cc2CC1C` (stereo unspecified) it is 74.2% (inactive). In the case of `O=C(NNc1ccccc1Cl)C(O)(c1cccc(C(F)(F)F)c1)c1cccc(C(F)(F)F)c1` it was 20.3% (inactive); in that of `Cc1c(Br)c([N+](=O)[O-])nn1CC(=O)Nc1sc2c(c1C(=O)OC(C)C)CCC(C)C2` (stereo unspecified), -5.32% (inactive); in that of `O=C1C(Cl)=C(Oc2ccccc2)C(=O)c2ccccc21`, 96.1% (active). `Cc1nnc(N/N=C/c2ccccn2)[nH]c1=O`: the inhibition was 90.6% (active). The figure for `O=C(NCCOc1ccccc1)c1ccccc1F` is -74.7% (inactive); for `O=C(c1ccccc1)N1CCN(c2ccc([N+](=O)[O-])c(NCc3ccco3)c2)CC1` it is 27.6% (inactive). In the case of `Cc1ccc(C)c(NC(=O)CSc2nnc(Cc3cccn3C)n2-c2ccc(F)cc2)c1` it was 7.47% (inactive); in that of `O=C(CSc1nnnn1-c1ccccc1)NCc1ccco1`, 4.12% (inactive). The figure for `CC(=NNC(=S)N1CCCCCC1)c1ccccn1` is 95.3% (active); for `CN1C2CCC1CC(NC(=O)c1ccc([N+](=O)[O-])cc1)C2` (stereo unspecified) it is -1.34% (inactive); for `CN(Cc1ccc(C(F)(F)F)cc1)C(=O)[C@H]1O[C@@H](n2cnc3c(N)ncnc32)[C@H](O)[C@@H]1O` it is 6.4% (inactive). Consider `CC(=O)Nc1ccc(SCC(=O)NC(=O)c2ccc(Cl)cc2)cc1`, for which the inhibition was 5.11% (inactive). As for `OCc1n[nH]c(CO)n1`, the inhibition was -14.1% (inactive). On to `CCOC(=O)c1c(C)[nH]c(C2=NNC(=NC(C)COC)SC2)c1C` (stereo unspecified), for which the inhibition is -21.6% (inactive). The figure for `CC1=CC(=O)C=CC1(C)C(Cl)(Cl)Cl` (stereo unspecified) is 9.05% (inactive); for `CCOC(=O)/C(=N\Nc1ccccc1[N+](=O)[O-])c1csc(Nc2ccccc2)n1` it is -7.96% (inactive); for `COc1ccccc1OCCNc1cc(N2CCOCC2)ccc1[N+](=O)[O-]` it is 40.1% (inactive).

With `Cc1cccc(N2CCN(C(=O)CCS(=O)(=O)c3ccc4c(c3)NC(=O)C(C)S4)CC2)c1C` (stereo unspecified), the inhibition was 78.8% (inactive). `COc1ccc2c(c1)c(=Cc1ccc(N(C)C)cc1)c1cc(-c3ccccc3)[n+](C)n12`: the inhibition was 92.6% (active). `Cc1cc(-n2nc(C)cc2C)n2ncc(-c3ccccc3)c2n1`: the inhibition was -43% (inactive). In the case of `O=C(NCc1ccc(F)cc1)c1cc(C2CCCCN2C(=O)c2cccs2)on1` (stereo unspecified) it was 4.41% (inactive).
